In the library only some 4.2% were active in any assay of this set; here they are far more common.
ClpP mod = qHTS Assay for Activators of ClpP; ATP-dependent Clp protease proteolytic subunit (Bacillus subtilis (strain 168)), P80244; Potency, µM (doses to about 57.5 µM), for inactives: top-dose activity change, negative = active; 1.9% of 340,000 active; purified B. subtilis ClpP, FRET peptide cleavage, 20 min; active means well fitted falling curve with a large enough effect; inconclusive means small, poorly fitted or top-dose-only effect; inactive means no such curve, though single readings can be large or run the other way; further: potency means the concentration at half of the fitted maximal effect; the source files actives as falling curves though it sought activators and does not explain the sign; nearly all actives have a fitted effect of over 65% in size
Target sequence (P80244 whole entry, looked up): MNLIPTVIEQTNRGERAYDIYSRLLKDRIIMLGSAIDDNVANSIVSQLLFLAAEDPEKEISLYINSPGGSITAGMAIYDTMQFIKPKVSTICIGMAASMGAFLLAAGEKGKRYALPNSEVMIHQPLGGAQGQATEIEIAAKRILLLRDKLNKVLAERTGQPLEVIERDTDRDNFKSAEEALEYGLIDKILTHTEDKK
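FRET quenching reversal measured ClpP activation: 10 microg/mL B. subtilis ClpP at pH 8 with the FRET-FV decapeptide, read at 430 nm after 320 nm excitation. The 20-min minus 0-min signal was scaled between DMSO/no-enzyme wells and ADEP (5.8 microM final).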
TCR act = T cell receptor activation; primary human leukocytes, anti-CD3, IL-2 HTRF, 48 h; Potency, µM (top dose mostly 9.22 µM), for the others: top-dose activation of IL-2 secretion, most hits filed as activators; 330,000 tested, under 10 active; AID 504894; further: % of control where 0% means no effect
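Primary human leukocytes receive a-CD3 beads and test compound and are incubated 48 hr. Secreted IL-2 is then assayed by HTRF, measuring 665nm acceptor emission after 320nm excitation of the europium donor.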
uPA surface inh = cell surface uPA generation inhibition; cell surface uPA generation assay, qHTS; Potency, µM (top dose mostly 38.3 µM), inactives show top-dose activity change, negative = inhibition, actives largely listed as inhibitors; 0.31% of 330,000 active; AID 540303; active means well fitted inhibition curve with a large enough effect; inconclusive means small, poorly fitted or top-dose-only effect; inactive means no such curve, though single readings can be large or run the other way; tested in mouse RAW 264.7 cells; further: potency means the concentration at half of the fitted maximal effect; on the % scale 0 is the no-effect control and ±100 the full control effect; nearly all actives have a fitted effect of over 55% in size
Sfp inh = blocks B. subtilis Sfp PPTase activity. Biochemical Sfp PPTase activity, qHTS. 3.5% of 310,000 active. Potency, µM, for the others: largest response in the series, negative = inhibition, usual class: inhibitors. AID 1490. Q9F4F7;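 further: the enzyme is Sfp with the accession as filed and its product quenches rhodamine fluorescence; potency means the concentration at half of the fitted maximal effect; 0% = enzyme reaction without inhibitor and -100% = no enzyme wells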
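With Hepes-Na pH 7.6 buffer containing 10 mM MgCl2, Sfp (15 nM) modified BHQ-2-YbbR (12.5 uM) using rhodamine-CoA (5 uM). Two reads 30 minutes apart at 525/598 nm yielded each well's rate.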
* hit, by the source's call; ? = inconclusive; . = no result given; [ ] = another dose, or the depositor's remark. Unless noted, the call rests on the fitted dose curve; in most records, active means well fitted curve in the direction sought with a large enough effect; inconclusive means small, poorly fitted or top-dose-only effect, or another doubt; inactive means no such curve, though single readings can be large; an effect the other way counts as inactive or inconclusive.

SMILES	ClpP mod	TCR act	uPA surface inh	Sfp inh
COC(=O)c1ccc(NC(=O)c2c(Br)cnn2C)cc1	0.5%	5.9%	2.1%	35.5µM*
O=C(Nc1ccc(-c2nc3cccnc3s2)cc1)C1CCCO1 (configuration not stated)	4.1%	0.9%	2.51µM*	2.3%
CN1CCN(C(=S)Nc2ccc(S(N)(=O)=O)cc2)CC1	1.7%	-2.4%	11.3%	22.4µM*
CC(Sc1nc(-c2ccccc2)c(-c2ccccc2)[nH]1)C(=O)NCC1CCCO1 (configuration not stated)	28.2µM*	.	.	.
COc1cc(/C=C/C(=O)c2c(O)cc(C)oc2=O)cc(OC)c1O	28.2µM*	13.4%	-5.1%	-23.4%
N#Cc1cc2cc3c(cc2nc1N1CCCCC1)OCCO3	-28.3%	-5.4%	0.5%	28.2µM*
CCOCCCn1c(=N)c(C(N)=S)cc2c(=O)n3cccc(C)c3nc21	28.2µM*	9.1%	-5.7%	-109.3%
CC1=C(c2ccc(C)cc2)S(=O)(=O)N(Cc2ccc(C(=O)Nc3ccccc3C)cc2)C1=O	-2.9%	.	.	.
O=C(/C=C/c1ccco1)N(Cc1ccc(F)cc1)C1CCS(=O)(=O)C1 (configuration not stated)	.	1.4%	0.3%	-29.5%
Clc1ss/c(=N\c2ccccn2)c1Cl	-0.5%	0.0%	-8.0%	35.5µM*
Cc1ccc(-c2onc(C)c2C)cc1S(=O)(=O)NCc1cccs1	-1.3%	.	.	.
CSc1cccc(NC(=O)CC(c2cccs2)N2Cc3ccccc3C2=O)c1 (configuration not stated)	-4.0%	.	.	.
Cc1ccc(NS(=O)(=O)c2cc(NC(=O)c3ccc4c(c3)NC(=O)CS4)ccc2C)c(C)c1	.	-7.8%	-2.7%	10µM*
CCCn1c(C)nc2c(c1=O)c1nc3ccccc3nc1n2CCC1=CCCCC1	31.6µM*	8.5%	-6.0%	-3.0%
COC(=O)C1=C(C)NC(=S)NC1c1ccc(-c2cc(Cl)ccc2Cl)o1 (configuration not stated)	.	-2.9%	6.5%	39.8µM*
COc1ccc2cc(CN(Cc3ccco3)C(=S)NCC3CCCO3)c(=O)[nH]c2c1 (configuration not stated)	.	3.7%	0.0%	-15.9%
CSC1=C(C#N)C(c2ccccc2)C(C(C)=O)=C(C)N1 (configuration not stated)	0.1%	1.6%	1.4%	18.6%
CCOc1ccc2[nH]c(=O)c(CN(CCO)C(=O)CC)cc2c1	28.2µM*	-32.0%	0.4%	5.8%
COc1cccc(-n2cnc3sc(-c4ccccc4)cc3c2=O)c1	-0.6%	-0.8%	7.5%	.
CN1CCN(C(=O)Cn2c(-c3cccs3)cc3cc(Cl)ccc32)CC1	31.6µM*	.	.	.
COc1ccc(C(=O)c2sc(Nc3ccccc3)nc2N)cc1	-0.4%	4.2%	34.9%	-22.5%
Cc1cccc(C(=O)Nc2cc3nn(-c4ccc(C(C)C)cc4)nc3cc2C)c1	10µM*	.	.	.
O=C1NC(c2cccc(OCc3ccccc3)c2)Nc2ccccc21 (configuration not stated)	31.6µM*	-3.8%	-8.8%	.
CCc1ccc2c(Cl)c(C(=O)N/N=C/c3c[nH]c4ccccc34)sc2c1	25.1µM*	5.5%	-13.8%	10.4%
CC(C)(C)C(=O)Nc1ccc2oc(-c3cc(F)c(F)cc3Cl)nc2c1	31.6µM*	0.0%	-5.0%	14.5%
SMILES	ClpP mod	TCR act	uPA surface inh	Sfp inh
Cc1ccc(NC(=O)Nc2cccc([N+](=O)[O-])c2)cc1F	-0.6%	-3.1%[46.1 µM]	-21.3%	79.4µM*
COc1ccc(-n2nc(C(=O)NCc3ccco3)c3ccccc3c2=O)cc1	22.4µM*	-3.9%	.	16.1%
COc1ccccc1N1CCN(c2nc(C)nc3c2oc2ccccc23)CC1	31.6µM*	2.2%	.	25.1µM*
O=C(NNc1cccc(Cl)n1)Nc1ccc(Cl)cc1	-0.1%	-1.6%	-0.2%	-1.2%
CCCNC(=O)c1ccc2c(c1)sc1nc(-c3ccc(C)cc3)cn12	31.6µM*	.	.	.
COc1ccc(-c2cc(C(=O)Nc3cccc(O)c3)on2)cc1OC	8.2%	.	.	.
COc1ccccc1NC(=O)CCCCC(=O)Nc1ccccc1OC	-1.6%	3.9%	-1.1%	11.8%
O=[N+]([O-])c1ccc(/C=C/C2=NN(c3ccccc3)C(c3ccco3)C2)cc1 (configuration not stated)	.	2.5%[46.1 µM]	0.3%	39.8µM*
CCc1ccc2oc(-c3ccc(C)c(NC(=O)Cc4ccccc4)c3)nc2c1	-7.1%	.	.	.
COc1cc(/C=N/Nc2ncc(C(F)(F)F)cc2Cl)cc(OC)c1O	-3.8%	9.2%[46.1 µM]	-2.7%	89.1µM*
O=C(Cn1c(=O)n(Cc2nc(-c3ccccc3)no2)c(=O)c2cc3c(cc21)OCO3)Nc1ccc(Cl)cc1	12.6µM*	.	.	.
O=C1NCCN/C1=C\C(=O)c1ccc(Br)cc1	-0.9%	-3.6%	?	0.7%
Cc1ccc(S(=O)(=O)NCC23C=CC(O2)C2C(=O)N(c4ccccc4)C(=O)C23)cc1 (configuration not stated)	-17.4%	-1.3%	12.0%	28.2µM*
COc1nc(C)ccc1-c1noc(-c2ccccn2)n1	-2.9%	-19.0%	.	3.5%
O=C(NCc1ccc(Cl)cc1)c1cc2ccccc2oc1=O	20µM*	-5.8%	1.2%	4.0%
O=C(NCc1ccccn1)/C(=C/c1ccco1)NC(=O)c1ccccc1	1.3%	2.9%[46.1 µM]	-2.9%	79.4µM*
O=C(CNCc1ccc(Cl)cc1)Nc1cc(S(=O)(=O)N2CCCC2)ccc1Cl	0.6%	1.5%	0.1%	.
COC(=O)CN1C(=O)N/C(=C/c2ccc(C)o2)C1=O	.	0.5%	-0.7%	22.4µM*
Cc1nn2c(=O)cc(CSCC(=O)Nc3ccccc3Cl)nc2s1	-1.0%	-11.4%	0.8%	16.8%
CC[n+]1c(/C=C/Nc2ccccc2)sc2ccccc21	-2.1%	1.6%	-10.8%	-18.4%
CCOC(=O)c1sc(=S)n(-c2ccccc2OC)c1N	-2.0%	6.9%	-6.0%	-63.1%
O=C(/C=C/c1ccccc1F)c1cccc([N+](=O)[O-])c1	3.1%	0.3%[46.1 µM]	-12.1%	2.82µM*
Cc1ccc(C)c(N2CCN(c3cc(C)nc4c(-c5ccc(Cl)cc5)c(C)nn34)CC2)c1	-26.4%	.	.	.
COc1ccc(OC)c2c(/C=C/c3c(C)[nH]c4ccccc34)ccnc12	0.1%	.	.	.
COc1cccc(Nc2nc(NCCO)c3ccccc3n2)c1	95.5%	3.1%	5.6%	20µM*
SMILES	ClpP mod	TCR act	uPA surface inh	Sfp inh
O=[N+]([O-])c1ccc2c(c1)ncn2-c1ccccc1	-6.4%	1.3%	-0.6%	-6.1%
CSCCC(NC(=O)COc1ccccc1)C(=O)NCCOc1ccccc1 (configuration not stated)	-0.1%	-10.7%	-4.4%	.
Cc1occc1-c1nnc(SCC(=O)Nc2ccccn2)o1	.	0.6%	-2.2%	11.8%
COc1ccc(CCN(Cc2ccccn2)C(=S)Nc2ccc(C)cc2)cc1OC	-1.5%	-6.9%	8.8%	3.7%
COc1ccc(-c2cc(=O)oc3cc(OCC(=O)NCC4CCC(C(=O)O)CC4)ccc23)cc1 (configuration not stated)	?	-0.7%	16.2%	12.4%
CC(C)C[C@@H](CN1CCCC1CN1C(=S)NC[C@@H]1Cc1ccc(O)cc1)N1C[C@H](Cc2ccc(O)cc2)N(CCc2ccccc2)C1=S (some centres not stated)	-4.5%	-10.8%	-25.3%	.
C=CCSC1=C(C#N)C(c2ccccc2Cl)CC(=O)N1 (configuration not stated)	-2.4%	.	9.3%	35.5µM*
Cc1ccc(O)c(C(=O)c2cc(C#N)c(=O)n(-c3nccs3)c2)c1	.	14.9%	0.1%	50.1µM*
O=C(O)CSC1=NS(=O)(=O)c2ccccc21	-6.2%	.	.	.
